Results reported in PubChem BioAssay (EPA / NIEHS).
Results filed as inconclusive are left out. Active and inactive are the calls of the source. The calls were made as follows: active = hit-call score of the fitted dose curve at least 0.9, where 1 is the maximum; inconclusive = response in the unintended direction; inactive = score below 0.9.

The compounds below were run on Cytochrome P450 3A4 (Homo sapiens) (UniProt P08684) (assay: CLD_CYP3A4_24hr: CellzDirect (CLD) Gene Expression Assay for xenobiotic metabolism (CYP3A4) at 24 hours (AID 2283689)).
Chain of Cytochrome P450 3A4 (Homo sapiens) (P08684 whole entry, looked up): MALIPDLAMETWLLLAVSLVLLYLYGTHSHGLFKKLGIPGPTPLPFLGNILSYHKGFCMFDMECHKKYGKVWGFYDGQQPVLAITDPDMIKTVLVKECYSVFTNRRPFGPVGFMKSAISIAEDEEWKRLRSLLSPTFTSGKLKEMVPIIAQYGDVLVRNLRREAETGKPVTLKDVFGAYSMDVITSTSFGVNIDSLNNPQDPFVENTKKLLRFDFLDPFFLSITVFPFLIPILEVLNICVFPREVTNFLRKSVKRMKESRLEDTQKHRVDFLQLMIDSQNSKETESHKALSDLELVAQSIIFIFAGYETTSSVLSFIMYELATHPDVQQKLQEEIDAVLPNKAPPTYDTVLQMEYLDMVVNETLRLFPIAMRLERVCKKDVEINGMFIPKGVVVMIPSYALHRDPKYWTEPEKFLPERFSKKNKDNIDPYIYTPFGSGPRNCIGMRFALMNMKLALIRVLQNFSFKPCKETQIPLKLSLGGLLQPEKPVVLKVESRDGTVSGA
Experimental: CLD_24hr is a cell-based, multiplexed-readout assay that uses hepatocyte, a human liver primary cell, with measurements taken at 24 hours after chemical dosing in a 96-well plate.CLD_CYP3A4_24hr is one of 16 assay component(s) measured or calculated from the CLD_24hr assay. It is designed to make measurements of mRNA induction, a form of inducible reporter, as detected with chemiluminescence signals by Quantitative Nuclease Protection Assay (qNPA) technology.Data from the assay component CLD_CYP3A4_24hr was analyzed at the endpoint, CLD_CYP3A4_24hr, in the positive analysis fitting direction relative to DMSO as the negative control and baseline of activity. Using a type of inducible reporter, gain-of-signal activity can be used to understand changes in the reporter gene as they relate to the gene CYP3A4. Furthermore, this assay endpoint can be referred to as a primary readout. To generalize the intended target to other relatable targets, this assay endpoint is annotated to the cyp intended target family, where subfamily is xenobiotic metabolism.
Human hepatocyte cultures were treated daily for two consecutive days with fresh dosing solutions containing appropriate concentrations of the 320 ToxCast chemicals (chemical identities were blinded to CellzDirect and other ToxCast collaborators), vehicle control (0.2% DMSO), and positive control inducers as summarized in Table 1. Due to the large number of treatment groups and chemicals examined, the ToxCast chemicals were divided into two groups (spanning two independent cultures of hepatocytes from separate donor preparations (Hu778: ToxCast plates 1 and 2; Hu776: ToxCast plates 3 and 4). Each preparation of human hepatocyte cultures was treated with respective vehicle control, medium only control, set of six positive controls/reference chemicals for the five hepatic receptor pathways, and a subset of eight of the ToxCast chemicals (indoxacarb, pyrithiobac-sodium, norflurazon, cyhalofop-butyl, methomyl, thiram, acetochlor, and propiconazole). These replicate data, coupled with internal replicates designed within the blinded ToxCast chemical library, provided additional data to evaluate interindividual differences between hepatocyte preparations and their potential impact on chemical profiles.Cell morphology and integrity were evaluated using phase-contrast microscopy as an indicator of hepatocyte cell health (Tyson & Green, 1987). Cultures for each treatment group (i.e., media, vehicle [0.2% DMSO], positive control inducers [multiple concentrations], and the ToxCast chemicals [multiple concentrations]) were observed and cell morphology was assessed relative to vehicle control cultures at each harvest time point (0, 6, 24, or 48 h). […] Images were evaluated at the conclusion of the study to assess changes in cell integrity and account for the effects of chemical exposure on uncharacteristic changes in concentration-dependent gene expression profiles. The results from these determinations of apparent cytotoxicity were annotated (yes/no) alongside the corresponding qNPA data for reference.At the conclusion of each treatment period, hepatocyte cultures (96-well) were washed with 1 volume of HBSS, lysed by addition of 25 ul ArrayPlate lysis buffer (HTG, Tucson, AZ), and 70 ul/well of Denaturation Oil, denatured by incubation at 95C for 10 min, and frozen at approximately -70C until analysis by nuclease protection assay (qNPA) (Roberts et al., 2007). For qNPA analysis, cell lysates were thawed at 50C for approximately 30 min, qNPA probes were added, and samples were incubated at 95C for 10 min to begin the detection process by denaturing the target RNA, dissociating the duplexes and secondary structure hybridization. At the conclusion of the hybridization period, S1 nuclease reagent was added to each sample to digest all nonprotected nucleotides at 50C for 60-90 min. […]
For `COC(=O)c1ccccc1CS(=O)(=O)NC(=O)Nc1nc(OC)cc(OC)n1`, the outcome was “inactive”. For `CNC(=O)/C=C(\C)OP(=O)(OC)OC`, the outcome was “inactive”. `CCC(C)(C)C(=O)OC1=C(c2ccc(Cl)cc2Cl)C(=O)OC12CCCCC2` was tested, and the AC50 was 0.0493 µM (active). `CC1(C)C(C=C(Cl)Cl)C1C(=O)OC(C#N)c1ccc(F)c(Oc2ccccc2)c1` (stereo not drawn) was tested, and the outcome was “inactive”. `CCc1ccc(C(=O)NN(C(=O)c2cc(C)cc(C)c2)C(C)(C)C)cc1` was tested, and the AC50 was 3.67 µM (active). For `Cc1[nH]c(=O)n(C(C)(C)C)c(=O)c1Cl`, the outcome was “inactive”. With `O=C(O)C(F)(F)C(F)(F)C(F)(F)C(F)(F)C(F)(F)C(F)(F)C(F)(F)F` the AC50 was 20 µM (active). With `CC1(c2ccc(Oc3ccccc3)cc2)OC(=O)N(Nc2ccccc2)C1=O` (stereo not drawn) the outcome was “inactive”. `CCCN(CCOc1c(Cl)cc(Cl)cc1Cl)C(=O)n1ccnc1` was tested, and the AC50 was 0.57 µM (active). For `Clc1ccccc1-c1nnc(-c2ccccc2Cl)nn1`, the AC50 was 3.97 µM (active). `COC(=O)c1ccccc1S(=O)(=O)NC(=O)N(C)c1nc(C)nc(OC)n1` was tested, and the outcome was “inactive”. In the case of `OCCOc1ccccc1`, the outcome is reported as “inactive”. `O=[N+]([O-])/N=C1\NCCN1Cc1ccc(Cl)nc1` was tested, and the outcome was “inactive”. For `COP(=S)(OC)Oc1ccc(SC)c(C)c1`, the outcome was “inactive”. In the case of `N#Cc1c(Cl)c(Cl)c(Cl)c(C#N)c1Cl`, the outcome is reported as “inactive”. `CCOC1Oc2ccc(OS(C)(=O)=O)cc2C1(C)C` (stereo not drawn) was tested, and the AC50 was 20 µM (active). With `CCC(C)(NC(=O)c1cc(Cl)c(C)c(Cl)c1)C(=O)CCl` (stereo not drawn) the AC50 was 4.49 µM (active). In the case of `CC(C)N(C(=O)COc1nnc(C(F)(F)F)s1)c1ccc(F)cc1`, the outcome is reported as “inactive”. In the case of `CNC(=O)Oc1cccc(N=CN(C)C)c1`, the outcome is reported as “inactive”. With `CCS(=O)(=O)c1cccnc1S(=O)(=O)NC(=O)Nc1nc(OC)cc(OC)n1` the AC50 was 20 µM (active). For `CCN(CC)C(=O)SCc1ccc(Cl)cc1`, the AC50 was 20 µM (active). In the case of `O=S(=O)(O)C(F)(F)C(F)(F)C(F)(F)C(F)(F)C(F)(F)C(F)(F)C(F)(F)C(F)(F)F`, the outcome is reported as “inactive”. In the case of `CCCN(CCC)c1c([N+](=O)[O-])cc(C(F)(F)F)cc1[N+](=O)[O-]`, the AC50 is reported as 5.68 µM (active). In the case of `O=C(O)CCCOc1ccc(Cl)cc1Cl`, the outcome is reported as “inactive”. For `COP(=S)(OC)Oc1ccc([N+](=O)[O-])cc1`, the outcome was “inactive”. `CC(C)OC(=O)Nc1cccc(Cl)c1` was tested, and the AC50 was 16 µM (active). `O=[N+]([O-])c1c(Cl)c(Cl)c(Cl)c(Cl)c1Cl` was tested, and the outcome was “inactive”. In the case of `CC(C)(C)C(O)/C(=C\c1ccc(Cl)cc1Cl)n1cncn1` (stereo not drawn), the AC50 is reported as 0.98 µM (active). For `C[C@H]1[C@H](c2ccc(Cl)cc2)SC(=O)N1C(=O)NC1CCCCC1`, the AC50 was 3.56 µM (active). In the case of `CNC(=O)Oc1ccccc1OC(C)C`, the AC50 is reported as 5.41 µM (active). `Oc1ccc(Cl)cc1Cc1ccccc1` was tested, and the outcome was “inactive”. For `CCOc1nc(NC)nc(NC(=O)NS(=O)(=O)c2ccccc2C(=O)OC)n1`, the outcome was “inactive”. For `CCOCN(C(=O)CCl)c1c(C)cccc1CC`, the AC50 was 3 µM (active). In the case of `Cc1cc(C)nc(NC(=O)NS(=O)(=O)c2ccccc2C(=O)OC2COC2)n1`, the AC50 is reported as 20 µM (active). With `CCC(C)Nc1c([N+](=O)[O-])cc(C(C)(C)C)cc1[N+](=O)[O-]` (stereo not drawn) the AC50 was 3.84 µM (active). With `O=C(NC(=O)c1c(F)cccc1F)Nc1ccc(OC(F)(F)C(F)OC(F)(F)F)c(Cl)c1` (stereo not drawn) the outcome was “inactive”. With `O=S1OCC2C(CO1)C1(Cl)C(Cl)=C(Cl)C2(Cl)C1(Cl)Cl` (stereo not drawn) the AC50 was 20 µM (active). `COC(=O)c1ccccc1S(=O)(=O)NC(=O)Nc1nc(C)nc(OC)n1` was tested, and the outcome was “inactive”.
